Measured values: paper PMC7862700, “An all-to-all approach to the identification of sequence-specific readers for epigenetic DNA modifications on cytosine”

Target: ETV5 (Homo sapiens, UniProt P41161 1-510)
Assay: DAPPL (digital affinity profiling via proximity ligation, sequencing); 10 mM Tris-HCl pH 7.5, 50 mM NaCl, 1 mM DTT, 4% glycerol, room temperature, 30 min; GST-TFs on glutathione beads, 16-mer random dsDNA library, 0.1% formaldehyde crosslink after washing; high values mean tight binding
Conditions: protein: recombinant; tags: N-terminal GST; dsDNA, one strand shown
Procedure, shortened: (§1)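 Binding signal is given per hexamer as its read frequency for a factor divided by its frequency in the tag-only sample. GST-fused human transcription factors were expressed in yeast, captured on glutathione beads, barcoded with DNA and pooled with that sample, then incubated with 200 nmole of a 16-mer random double-stranded DNA library in Tris/NaCl/DTT/glycerol buffer for 30 min at room temperature. The pools were then washed, crosslinked, proximity-ligated, amplified by PCR and sequenced on an Illumina NextSeq500.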

ETV5, sequence (P41161 whole entry): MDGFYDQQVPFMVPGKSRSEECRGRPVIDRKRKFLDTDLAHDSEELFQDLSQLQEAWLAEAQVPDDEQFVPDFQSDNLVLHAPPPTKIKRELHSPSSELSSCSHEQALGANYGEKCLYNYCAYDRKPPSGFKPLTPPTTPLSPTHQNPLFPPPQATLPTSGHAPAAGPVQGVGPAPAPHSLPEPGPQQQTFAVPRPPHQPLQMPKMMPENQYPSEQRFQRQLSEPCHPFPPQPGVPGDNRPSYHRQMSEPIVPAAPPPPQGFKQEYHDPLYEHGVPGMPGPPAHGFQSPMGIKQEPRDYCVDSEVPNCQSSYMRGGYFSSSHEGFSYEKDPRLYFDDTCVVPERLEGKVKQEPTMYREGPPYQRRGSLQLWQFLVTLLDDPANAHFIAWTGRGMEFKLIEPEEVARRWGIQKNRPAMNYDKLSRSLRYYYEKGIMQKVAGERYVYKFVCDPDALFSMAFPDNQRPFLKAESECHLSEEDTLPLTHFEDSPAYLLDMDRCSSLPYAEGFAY

In order of falling binding signal:
1. GCCGGA  1.16 fold enrichment (6-mer frequency, TF over GST control)
2. GGACTT  1.15 fold enrichment (6-mer frequency, TF over GST control)
3. GACCGG  1.12 fold enrichment (6-mer frequency, TF over GST control)
4. ATAGGC  1.1 fold enrichment (6-mer frequency, TF over GST control)
5. AACGCA  1.09 fold enrichment (6-mer frequency, TF over GST control)
6. GTGCCC  1.08 fold enrichment (6-mer frequency, TF over GST control)
7. GTGCCT  1.07 fold enrichment (6-mer frequency, TF over GST control)
8. GTACCA  1.07 fold enrichment (6-mer frequency, TF over GST control)
9. AAACAG  1.07 fold enrichment (6-mer frequency, TF over GST control)
10. TGGTCG  1.06 fold enrichment (6-mer frequency, TF over GST control)
11. GAAACC  1.05 fold enrichment (6-mer frequency, TF over GST control)
12. AGTTAC  1.05 fold enrichment (6-mer frequency, TF over GST control)
13. ATCCGT  1.05 fold enrichment (6-mer frequency, TF over GST control)
14. GCGTAT  1.05 fold enrichment (6-mer frequency, TF over GST control)
15. TAGGCC  1.05 fold enrichment (6-mer frequency, TF over GST control)
16. AGTCCT  1.05 fold enrichment (6-mer frequency, TF over GST control)
17. AGCGTC  1.04 fold enrichment (6-mer frequency, TF over GST control)
18. AGTACC  1.04 fold enrichment (6-mer frequency, TF over GST control)
19. CAGTTC  1.04 fold enrichment (6-mer frequency, TF over GST control)
20. ATAGGG  1.03 fold enrichment (6-mer frequency, TF over GST control)
21. AGCGGC  1.03 fold enrichment (6-mer frequency, TF over GST control)
22. TATGAG  1.02 fold enrichment (6-mer frequency, TF over GST control)
23. GGGTAT  1.02 fold enrichment (6-mer frequency, TF over GST control)
24. CGGCAA  1.02 fold enrichment (6-mer frequency, TF over GST control)
25. CTGTAG  1.02 fold enrichment (6-mer frequency, TF over GST control)
26. GTCCGG  1.01 fold enrichment (6-mer frequency, TF over GST control)
27. CATAGC  1.01 fold enrichment (6-mer frequency, TF over GST control)
28. TGAAGC  1.01 fold enrichment (6-mer frequency, TF over GST control)
29. GTTGGT  1.01 fold enrichment (6-mer frequency, TF over GST control)
30. CATAGT  1.01 fold enrichment (6-mer frequency, TF over GST control)
31. GGATAC  1.01 fold enrichment (6-mer frequency, TF over GST control)
32. GCCCGG  1.01 fold enrichment (6-mer frequency, TF over GST control)
33. CGAGGT  1.01 fold enrichment (6-mer frequency, TF over GST control)
34. AACTGT  1 fold enrichment (6-mer frequency, TF over GST control)
35. GGCAAT  1 fold enrichment (6-mer frequency, TF over GST control)
36. CGACGG  1 fold enrichment (6-mer frequency, TF over GST control)
37. CCACCG  1 fold enrichment (6-mer frequency, TF over GST control)
38. GGCTAT  1 fold enrichment (6-mer frequency, TF over GST control)

Target: T1, SPIC (Homo sapiens, UniProt Q8N5J4 1-248)
T1 sequence: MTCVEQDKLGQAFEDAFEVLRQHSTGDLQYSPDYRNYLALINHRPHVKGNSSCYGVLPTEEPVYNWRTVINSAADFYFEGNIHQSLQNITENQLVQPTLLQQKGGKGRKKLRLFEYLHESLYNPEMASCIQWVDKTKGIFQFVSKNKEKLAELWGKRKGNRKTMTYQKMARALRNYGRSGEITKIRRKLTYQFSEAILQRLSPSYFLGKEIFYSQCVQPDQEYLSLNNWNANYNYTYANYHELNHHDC
Assay: as above
Conditions: protein: recombinant; tags: N-terminal GST; dsDNA, one strand shown
Procedure, shortened: as §1

In order of falling binding signal:
1. GTGCCT  1.2 fold enrichment (6-mer frequency, TF over GST control)
2. CAGTTC  1.17 fold enrichment (6-mer frequency, TF over GST control)
3. TATGAG  1.16 fold enrichment (6-mer frequency, TF over GST control)
4. CGACGG  1.15 fold enrichment (6-mer frequency, TF over GST control)
5. TGGTCG  1.13 fold enrichment (6-mer frequency, TF over GST control)
6. AGTCCT  1.13 fold enrichment (6-mer frequency, TF over GST control)
7. AAACAG  1.12 fold enrichment (6-mer frequency, TF over GST control)
8. AGCGTC  1.11 fold enrichment (6-mer frequency, TF over GST control)
9. AGTTAC  1.1 fold enrichment (6-mer frequency, TF over GST control)
10. CTGTAG  1.08 fold enrichment (6-mer frequency, TF over GST control)
11. ATAGGG  1.08 fold enrichment (6-mer frequency, TF over GST control)
12. GCGTAT  1.07 fold enrichment (6-mer frequency, TF over GST control)
13. ATAGGC  1.06 fold enrichment (6-mer frequency, TF over GST control)
14. GGCTAT  1.03 fold enrichment (6-mer frequency, TF over GST control)
15. AACGCA  1.02 fold enrichment (6-mer frequency, TF over GST control)
16. ATCCGT  1 fold enrichment (6-mer frequency, TF over GST control)

Target: ELF4 (Homo sapiens, UniProt Q99607 1-663)
Assay: as above
Conditions: protein: recombinant; tags: N-terminal GST; dsDNA, one strand shown
Procedure, shortened: as §1

ELF4, sequence (Q99607 whole entry): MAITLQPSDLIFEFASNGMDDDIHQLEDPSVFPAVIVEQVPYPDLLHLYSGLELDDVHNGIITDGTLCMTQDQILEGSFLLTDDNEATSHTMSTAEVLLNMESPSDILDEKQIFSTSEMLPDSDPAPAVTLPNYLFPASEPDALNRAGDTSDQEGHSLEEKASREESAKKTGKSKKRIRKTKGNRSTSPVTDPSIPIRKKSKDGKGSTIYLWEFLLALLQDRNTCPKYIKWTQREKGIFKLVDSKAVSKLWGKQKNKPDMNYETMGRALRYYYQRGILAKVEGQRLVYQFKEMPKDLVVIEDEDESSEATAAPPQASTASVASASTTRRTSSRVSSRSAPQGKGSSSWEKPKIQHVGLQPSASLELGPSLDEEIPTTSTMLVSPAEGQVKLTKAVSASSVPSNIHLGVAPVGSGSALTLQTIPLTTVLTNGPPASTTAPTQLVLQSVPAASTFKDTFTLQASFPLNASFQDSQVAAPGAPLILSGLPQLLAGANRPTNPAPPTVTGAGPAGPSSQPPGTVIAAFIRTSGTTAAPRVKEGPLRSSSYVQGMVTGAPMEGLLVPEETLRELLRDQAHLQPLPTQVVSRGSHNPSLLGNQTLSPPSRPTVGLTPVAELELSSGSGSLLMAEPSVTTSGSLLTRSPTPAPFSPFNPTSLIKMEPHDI

In order of rising binding signal:
1. TAGGCC  1.01 fold enrichment (6-mer frequency, TF over GST control)
2. GACCGG  1.03 fold enrichment (6-mer frequency, TF over GST control)
3. GTGCCC  1.03 fold enrichment (6-mer frequency, TF over GST control)
4. GGACTT  1.09 fold enrichment (6-mer frequency, TF over GST control)
5. CCACCG  1.11 fold enrichment (6-mer frequency, TF over GST control)

Target: T2, ELK4 (Homo sapiens, UniProt P28324-2 1-405)
T2 sequence: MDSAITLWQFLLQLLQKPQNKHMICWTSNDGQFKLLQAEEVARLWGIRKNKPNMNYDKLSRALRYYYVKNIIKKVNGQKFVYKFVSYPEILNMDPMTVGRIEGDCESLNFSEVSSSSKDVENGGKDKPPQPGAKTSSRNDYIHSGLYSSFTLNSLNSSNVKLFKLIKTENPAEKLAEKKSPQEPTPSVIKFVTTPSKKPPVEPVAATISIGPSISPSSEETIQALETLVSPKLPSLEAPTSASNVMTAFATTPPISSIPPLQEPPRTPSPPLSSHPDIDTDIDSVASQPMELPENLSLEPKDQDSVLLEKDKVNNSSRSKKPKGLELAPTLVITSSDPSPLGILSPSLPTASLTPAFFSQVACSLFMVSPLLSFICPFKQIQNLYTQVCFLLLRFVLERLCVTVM
Assay: as above
Conditions: protein: recombinant; tags: N-terminal GST; dsDNA, one strand shown
Procedure, shortened: as §1

In order of rising binding signal:
1. AGTCCT  1 fold enrichment (6-mer frequency, TF over GST control)
2. AGCGGC  1 fold enrichment (6-mer frequency, TF over GST control)
3. AGCGTC  1.01 fold enrichment (6-mer frequency, TF over GST control)
4. CGACGG  1.02 fold enrichment (6-mer frequency, TF over GST control)
5. TGAAGC  1.04 fold enrichment (6-mer frequency, TF over GST control)
6. AAACAG  1.04 fold enrichment (6-mer frequency, TF over GST control)
7. ATAGGG  1.06 fold enrichment (6-mer frequency, TF over GST control)
8. CGAGGT  1.06 fold enrichment (6-mer frequency, TF over GST control)
9. GTGCCC  1.07 fold enrichment (6-mer frequency, TF over GST control)
10. CAGTTC  1.07 fold enrichment (6-mer frequency, TF over GST control)
11. GGACTT  1.08 fold enrichment (6-mer frequency, TF over GST control)
12. GTTGGT  1.09 fold enrichment (6-mer frequency, TF over GST control)
13. GTACCA  1.09 fold enrichment (6-mer frequency, TF over GST control)
14. GGGTAT  1.1 fold enrichment (6-mer frequency, TF over GST control)
15. CATAGT  1.14 fold enrichment (6-mer frequency, TF over GST control)
16. GGCTAT  1.15 fold enrichment (6-mer frequency, TF over GST control)
17. GTGCCT  1.16 fold enrichment (6-mer frequency, TF over GST control)

Target: T3, ETV2 (Homo sapiens, UniProt O00321 1-342)
T3 sequence: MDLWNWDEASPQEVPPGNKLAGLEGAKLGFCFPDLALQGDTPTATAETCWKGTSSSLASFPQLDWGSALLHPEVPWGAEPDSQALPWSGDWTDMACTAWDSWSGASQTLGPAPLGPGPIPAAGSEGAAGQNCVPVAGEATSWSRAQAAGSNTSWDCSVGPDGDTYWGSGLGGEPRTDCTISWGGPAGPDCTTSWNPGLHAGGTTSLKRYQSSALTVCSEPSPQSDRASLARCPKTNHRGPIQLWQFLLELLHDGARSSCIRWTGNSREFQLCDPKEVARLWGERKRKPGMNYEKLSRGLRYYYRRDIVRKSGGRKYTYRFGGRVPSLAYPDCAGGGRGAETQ
Assay: as above
Conditions: protein: recombinant; tags: N-terminal GST; dsDNA, one strand shown
Procedure, shortened: as §1

In order of falling binding signal:
1. GTGCCT  1.22 fold enrichment (6-mer frequency, TF over GST control)
2. GGACTT  1.19 fold enrichment (6-mer frequency, TF over GST control)
3. AACTGT  1.15 fold enrichment (6-mer frequency, TF over GST control)
4. AACGCA  1.1 fold enrichment (6-mer frequency, TF over GST control)
5. TGGTCG  1.08 fold enrichment (6-mer frequency, TF over GST control)
6. ATAGGG  1.08 fold enrichment (6-mer frequency, TF over GST control)
7. CATAGC  1.06 fold enrichment (6-mer frequency, TF over GST control)
8. GAAACC  1.06 fold enrichment (6-mer frequency, TF over GST control)
9. GGCTAT  1.06 fold enrichment (6-mer frequency, TF over GST control)
10. AGTACC  1.03 fold enrichment (6-mer frequency, TF over GST control)
11. AGTCCT  1.02 fold enrichment (6-mer frequency, TF over GST control)
12. GGATAC  1.01 fold enrichment (6-mer frequency, TF over GST control)

Target: T4, ELF3 (Homo sapiens, UniProt P78545 1-371)
T4 sequence: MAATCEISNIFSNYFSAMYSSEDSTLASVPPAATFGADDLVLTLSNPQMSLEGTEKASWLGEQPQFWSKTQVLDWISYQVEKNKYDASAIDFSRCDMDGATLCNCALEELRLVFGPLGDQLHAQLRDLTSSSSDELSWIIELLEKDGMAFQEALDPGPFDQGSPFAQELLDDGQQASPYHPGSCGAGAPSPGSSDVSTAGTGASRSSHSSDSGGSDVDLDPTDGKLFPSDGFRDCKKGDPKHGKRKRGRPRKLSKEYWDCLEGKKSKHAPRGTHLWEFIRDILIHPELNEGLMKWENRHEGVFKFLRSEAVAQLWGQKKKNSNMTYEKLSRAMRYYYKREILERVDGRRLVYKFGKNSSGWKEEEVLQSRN
Assay: as above
Conditions: protein: recombinant; tags: N-terminal GST; dsDNA, one strand shown
Procedure, shortened: as §1

In order of falling binding signal:
1. GACCGG  1.14 fold enrichment (6-mer frequency, TF over GST control)
2. CATAGC  1.1 fold enrichment (6-mer frequency, TF over GST control)
3. AACTGT  1.09 fold enrichment (6-mer frequency, TF over GST control)
4. TATGAG  1.08 fold enrichment (6-mer frequency, TF over GST control)
5. CATAGT  1.07 fold enrichment (6-mer frequency, TF over GST control)
6. ATAGGC  1.07 fold enrichment (6-mer frequency, TF over GST control)
7. GGACTT  1.06 fold enrichment (6-mer frequency, TF over GST control)
8. GCCGGA  1.05 fold enrichment (6-mer frequency, TF over GST control)
9. GAAACC  1.03 fold enrichment (6-mer frequency, TF over GST control)
10. AACGCA  1.03 fold enrichment (6-mer frequency, TF over GST control)
11. GCGTAT  1.03 fold enrichment (6-mer frequency, TF over GST control)
12. GGCAAT  1.01 fold enrichment (6-mer frequency, TF over GST control)
13. GGCTAT  1.01 fold enrichment (6-mer frequency, TF over GST control)
14. AAACAG  1.01 fold enrichment (6-mer frequency, TF over GST control)
